# Results: the supplement of paper PMC8728848
# The entries come from a sample that favours the strongest signals as a whole.
# Experiments:
# Assay in all cases: glycan array binding signal (z-score within array); higher = stronger binding
# Settings in all cases: glycan notation: IUPAC condensed, linker removed
# [1] = biological target: GalNAc(a1-3)Fuc(a1-2)Gal(b1-4)GlcNAc(b1-3)[GalNAc(a1-3)Fuc(a1-2)Gal(b1-4)GlcNAc(b1-6)]GalNAc
# Summary of the method: (§1)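 Columns mapping to the same glycan were averaged after glycan names were converted to IUPAC-condensed notation. The data come from 3228 arrays in the Consortium for Functional Glycomics database, limited to those with an available protein sequence. Binding is reported as a within-array Z-score averaged across arrays of one protein sequence and across linkers.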
# GalNAc(b1-3)GlcNAc = biological target: GalNAc(b1-3)GlcNAc
# Summary of the method: as §1
# GalNAc(b1-4)Gal(b1-4)Glc = biological target: GalNAc(b1-4)Gal(b1-4)Glc
# Summary of the method: as §1
# [2] = biological target: GlcNAc(a1-4)Gal(b1-4)GlcNAc(b1-3)Gal(b1-4)GlcNAc
# Summary of the method: as §1
# GlcNAc(b1-3)Fuc = biological target: GlcNAc(b1-3)Fuc
# Summary of the method: as §1
# [3] = biological target: GlcNAc(b1-3)Gal(b1-4)GlcNAc(b1-3)Gal(b1-4)GlcNAc(b1-2)Man(a1-3)[GlcNAc(b1-3)Gal(b1-4)GlcNAc(b1-3)Gal(b1-4)GlcNAc(b1-2)Man(a1-6)]Man(b1-4)GlcNAc(b1-4)GlcNAc
# Summary of the method: as §1
# [4] = biological target: GlcNAc(b1-3)Gal(b1-4)GlcNAc(b1-6)[Gal(b1-3)]GalNAc
# Summary of the method: as §1
# GlcNAc(b1-3)GalNAc = biological target: GlcNAc(b1-3)GalNAc
# Summary of the method: as §1
# Man(a1-3)[Man(a1-6)]Man = biological target: Man(a1-3)[Man(a1-6)]Man
# Summary of the method: as §1
# [5] = biological target: Neu5Ac(a2-3)Gal(b1-3)GalNAc(b1-4)[Neu5Ac(a2-3)]Gal(b1-4)Glc
# Summary of the method: as §1
# [6] = biological target: Neu5Ac(a2-3)Gal(b1-3)[Fuc(a1-4)]GlcNAc(b1-3)Gal(b1-4)[Fuc(a1-3)]GlcNAc
# Summary of the method: as §1
# [7] = biological target: Neu5Ac(a2-3)Gal(b1-3)[Neu5Ac(a2-3)Gal(b1-4)]GlcNAc
# Summary of the method: as §1
# [8] = biological target: Neu5Ac(a2-3)Gal(b1-3)]Neu5Ac(a2-3)Gal(b1-4)]GlcNAc
# Summary of the method: as §1
# [9] = biological target: Neu5Ac(a2-3)Gal(b1-4)GlcNAc(b1-2)Man(a1-3)[GlcNAc(b1-2)Man(b1-4)GlcNAc(b1-2)Man(a1-6)]Man(b1-4)GlcNAc(b1-4)GlcNAc
# Summary of the method: as §1
# [10] = biological target: Neu5Ac(a2-3)Gal(b1-4)GlcNAc(b1-2)Man(a1-3)[Neu5Ac(a2-3)Gal(b1-4)GlcNAc(b1-2)Man(a1-6)]Man(b1-4)GlcNAc(b1-4)GlcNAc
# Summary of the method: as §1
# [11] = biological target: Neu5Ac(a2-3)Gal(b1-4)GlcNAc(b1-2)Man(a1-3)[Neu5Ac(a2-3)Gal(b1-4)GlcNAc(b1-2)Man(a1-6)]Man(b1-4)GlcNAc(b1-4)[Fuc(a1-6)]GlcNAc
# Summary of the method: as §1
# [12] = biological target: Neu5Ac(a2-3)Gal(b1-4)GlcNAc(b1-2)[Neu5Ac(a2-3)Gal(b1-4)GlcNAc(b1-4)]Man(a1-3)[GlcNAc(b1-4)][Neu5Ac(a2-3)Gal(b1-4)GlcNAc(b1-2)[Neu5Ac(a2-3)Gal(b1-4)GlcNAc(b1-6)]Man(a1-6)]Man(b1-4)GlcNAc(b1-4)GlcNAc
# Summary of the method: as §1
# [13] = biological target: Neu5Ac(a2-3)Gal(b1-4)GlcNAc(b1-2)[Neu5Ac(a2-3)Gal(b1-4)GlcNAc(b1-4)]Man(a1-3)[GlcNAc(b1-4)][Neu5Ac(a2-3)Gal(b1-4)GlcNAc(b1-4)Man(a1-6)]Man(b1-4)GlcNAc(b1-4)GlcNAc
# Summary of the method: as §1
# [14] = biological target: Neu5Ac(a2-3)Gal(b1-4)GlcNAc(b1-2)[Neu5Ac(a2-3)Gal(b1-4)GlcNAc(b1-6)]Man(a1-6)[Neu5Ac(a2-3)Gal(b1-4)GlcNAc(b1-2)Man(a1-3)][GlcNAc(b1-4)]Man(b1-4)GlcNAc(b1-4)GlcNAc
# Summary of the method: as §1
# [15] = biological target: Neu5Ac(a2-3)Gal(b1-4)GlcNAc(b1-6)[Neu5Ac(a2-3)Gal(b1-3)]GalNAc
# Summary of the method: as §1
# [16] = biological target: Neu5Ac(a2-3)Gal(b1-4)[Fuc(a1-3)]GlcNAc(b1-3)Gal
# Summary of the method: as §1
# [17] = biological target: Neu5Ac(a2-3)Gal(b1-4)[Fuc(a1-3)]GlcNAc(b1-3)Gal(b1-4)[Fuc(a1-3)]GlcNAc(b1-3)Gal(b1-4)[Fuc(a1-3)]GlcNAc
# Summary of the method: as §1
# [18] = biological target: Neu5Ac(a2-3)Gal6S(b1-4)GlcNAc
# Summary of the method: as §1
# [19] = biological target: Neu5Ac(a2-3)Gal6S(b1-4)[Fuc(a1-3)]GlcNAc
# Summary of the method: as §1
# [20] = biological target: Neu5Ac(a2-6)Gal(b1-4)GlcNAc(b1-2)[Neu5Ac(a2-6)Gal(b1-4)GlcNAc(b1-4)]Man(a1-3)[GlcNAc(b1-4)][Neu5Ac(a2-6)Gal(b1-4)GlcNAc(b1-4)Man(a1-6)]Man(b1-4)GlcNAc(b1-4)GlcNAc
# Summary of the method: as §1
# Neu5Ac(a2-6)GalNAc = biological target: Neu5Ac(a2-6)GalNAc
# Summary of the method: as §1
# Neu5Gc(a2-3)Gal(b1-4)Glc = biological target: Neu5Gc(a2-3)Gal(b1-4)Glc
# Summary of the method: as §1
# [21] = biological target: Neu5Gc(a2-3)Gal(b1-4)GlcNAc
# Summary of the method: as §1
binder,measurement,setting,value
"Siglec-F (Mus musculus), Q920G3 (protein) MRWAWLLPLLWAGCLATDGYSLSVTGSVTVQEGLCVFVACQVQYPNSKGPVFGYWFREGANIFSGSPVATNDPQRSVLKEAQGRFYLMGKENSHNCSLDIRDAQKIDTGTYFFRLDGSVKYSFQKSMLSVLVIALTEVPNIQVTSTLVSGNSTKLLCSVPWACEQGTPPIFSWMSSALTSLGHRTTLSSELNLTPRPQDNGTNLTCQVNLPGTGVTVERTQQLSVIYAPQKMTIRVSWGDDTGTKVLQSGASLQIQEGESLSLVCMADSNPPAVLSWERPTQKPFQLSTPAELQLPRAELEDQGKYICQAQNSQGAQTASVSLSIRSLLQLLGPSCSFEGQGLHCSCSSRAWPAPSLRWRLGEGVLEGNSSNGSFTVKSSSAGQWANSSLILSMEFSSNHRLSCEAWSDNRVQRATILLVSGPKVSQAGKSETSRGTVLGAIWGAGLMALLAVCLCLIFFTVKVLRKKSALKVAATKGNHLAKNPASTINSASITSSNIALGYPIQGHLNEPGSQTQKEQPPLATVPDTQKDEPELHYASLSFQGPMPPKPQNTEAMKSVYTEIKIHKC",glycan array binding signal (z-score),[1],-0.088
same,glycan array binding signal (z-score),GalNAc(b1-3)GlcNAc,-0.154
same,glycan array binding signal (z-score),GalNAc(b1-4)Gal(b1-4)Glc,-0.099
same,glycan array binding signal (z-score),[2],-0.146
same,glycan array binding signal (z-score),GlcNAc(b1-3)Fuc,-0.135
same,glycan array binding signal (z-score),[3],-0.064
same,glycan array binding signal (z-score),[4],-0.15
same,glycan array binding signal (z-score),GlcNAc(b1-3)GalNAc,-0.12
same,glycan array binding signal (z-score),Man(a1-3)[Man(a1-6)]Man,-0.113
same,glycan array binding signal (z-score),[5],3.76
same,glycan array binding signal (z-score),[6],-0.066
same,glycan array binding signal (z-score),[7],2.46
same,glycan array binding signal (z-score),[8],3.65
same,glycan array binding signal (z-score),[9],2.11
same,glycan array binding signal (z-score),[10],1.94
same,glycan array binding signal (z-score),[11],2.76
same,glycan array binding signal (z-score),[12],8.27
same,glycan array binding signal (z-score),[13],5.53
same,glycan array binding signal (z-score),[14],5.76
same,glycan array binding signal (z-score),[15],0.072
same,glycan array binding signal (z-score),[16],-0.088
same,glycan array binding signal (z-score),[17],-0.109
same,glycan array binding signal (z-score),[18],13.2
same,glycan array binding signal (z-score),[19],12.9
same,glycan array binding signal (z-score),[20],-0.097
same,glycan array binding signal (z-score),Neu5Ac(a2-6)GalNAc,-0.113
same,glycan array binding signal (z-score),Neu5Gc(a2-3)Gal(b1-4)Glc,-0.118
same,glycan array binding signal (z-score),[21],-0.126
